{"source": "paper PMC7819943", "about": "“Rice protein-binding microarrays: a tool to detect cis-acting elements near promoter regions in rice”", "note": "Over roughly 35,000 sequences, “fluorescence intensity (a.u.)” has its median near 10,000; the highest 2% begin near 52,000. The entries come from a sample that favours the highest values as a whole.", "data": [{"target": "T1, OsWOX13 (Oryza sativa, UniProt Q5QMM3 1-267)", "T1 sequence": "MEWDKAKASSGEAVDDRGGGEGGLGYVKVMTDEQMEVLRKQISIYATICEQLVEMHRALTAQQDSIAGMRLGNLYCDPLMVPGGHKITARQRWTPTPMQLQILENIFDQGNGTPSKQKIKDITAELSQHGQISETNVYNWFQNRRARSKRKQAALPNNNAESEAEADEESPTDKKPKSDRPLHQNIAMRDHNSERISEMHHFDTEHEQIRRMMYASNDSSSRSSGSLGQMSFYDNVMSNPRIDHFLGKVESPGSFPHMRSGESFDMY", "assay": "protein-binding microarray (RPBM); PBS, 2% BSA, 51.3 ng/ul salmon testes DNA, 50 uM zinc acetate, 200 nM TF, 25 C, 1 h; high values mean tight binding", "details": "protein: recombinant; tags: N-terminal polyhistidine and DsRed monomer fusion (pET32a); label: CyDye5-dUTP incorporated in the synthesized complementary strand; 3' TTTTT single-stranded linker to array surface; dsDNA, one strand shown", "how_it_was_run": "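Using Ni–NTA, transcription factors fused N-terminally to polyhistidine and DsRed were purified after expression in E. coli BL21-CodonPlus. These were incubated at 200 nM with a blocked, double-stranded custom Agilent array for 1 h at 25 °C in a buffer containing 50 µM zinc acetate, and the array was washed. The binding signal is per-feature fluorescence intensity (arbitrary units) on an Axon 4000B scanner.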", "values": [{"sequence": "GACTCTATCTAGAAATTAAATTTAATCAACACATGTAAGTCGGAGTCACCTAGTGCAG", "binding signal": "12800 fluorescence intensity (a.u.)"}, {"sequence": "TTTATTTAATTGATTCGATGAACTTTGTGCCATTAAAATTCGGAGTCACCTAGTGCAG", "binding signal": "35000 fluorescence intensity (a.u.)"}, {"sequence": "AGGTGGCCCCATTAATTGATGATGAAATGCAAACCTAAATCGGAGTCACCTAGTGCAG", "binding signal": "9480 fluorescence intensity (a.u.)"}, {"sequence": "TAAATTGACATGATTAATTGAAACCACGCCATTCAGCAATCGGAGTCACCTAGTGCAG", "binding signal": "65500 fluorescence intensity (a.u.)"}, {"sequence": "TATGATTAAAATTGTTTTGAACCATTGCACGCACCAGCATCGGAGTCACCTAGTGCAG", "binding signal": "18500 fluorescence intensity (a.u.)"}, {"sequence": "TGGGGTATCTAGTCAATCATACAATATTTTGTTTTGCTAACGGAGTCACCTAGTGCAG", "binding signal": "7400 fluorescence intensity (a.u.)"}, {"sequence": "AGGAAAATGTGGTGAGTAATTAGGTTATAATTTATTGAGTCGGAGTCACCTAGTGCAG", "binding signal": "4100 fluorescence intensity (a.u.)"}, {"sequence": "AGTGTGATTGATGCACAAACAAACAGCTCAAGTTGAGGCCCGGAGTCACCTAGTGCAG", "binding signal": "55400 fluorescence intensity (a.u.)"}, {"sequence": "GTTTCAATGATTGGTTGTTCACCCAACCCAAGTACCCAGCCGGAGTCACCTAGTGCAG", "binding signal": "57400 fluorescence intensity (a.u.)"}, {"sequence": "ATTATTAATTTAATAGTATTGTAGTGATTCAGAGTACTAGCGGAGTCACCTAGTGCAG", "binding signal": "19200 fluorescence intensity (a.u.)"}, {"sequence": "TTGCAAATAATTTGGAAAGGTAATATGAGCTACAGCTGTGCGGAGTCACCTAGTGCAG", "binding signal": "7080 fluorescence intensity (a.u.)"}, {"sequence": "TCATGTAATTGTTGATAAGAGTGTCAGAATTCAGATAGTGCGGAGTCACCTAGTGCAG", "binding signal": "13500 fluorescence intensity (a.u.)"}, {"sequence": "TTCGATTTAACTGTTCTATTACTGAGGTACTCTTCGATTTCGGAGTCACCTAGTGCAG", "binding signal": "6940 fluorescence intensity (a.u.)"}, {"sequence": "TCACGATTAATTATATCATCATTTTGTATCCTTTGATTTCCGGAGTCACCTAGTGCAG", "binding signal": "25200 fluorescence intensity (a.u.)"}, {"sequence": "CTTAAAACAAATGATTGTTTACGTTCCGTCAATCATGCCCCGGAGTCACCTAGTGCAG", "binding signal": "21200 fluorescence intensity (a.u.)"}, {"sequence": "CTTAAACAAATGATAGTACGATCCCATCTGATTGGGTGTTCGGAGTCACCTAGTGCAG", "binding signal": "7540 fluorescence intensity (a.u.)"}, {"sequence": "ATCATAATTAAATATATTTTCATAATAAATTTGTCTTTAGCGGAGTCACCTAGTGCAG", "binding signal": "31000 fluorescence intensity (a.u.)"}, {"sequence": "TTGATAATTGGGCACCTATGCCCGACACATAAAACACACTCGGAGTCACCTAGTGCAG", "binding signal": "22200 fluorescence intensity (a.u.)"}, {"sequence": "TTATTAATTTGTAATAGGTGTATTTCGGTCTTATTAAACTCGGAGTCACCTAGTGCAG", "binding signal": "19600 fluorescence intensity (a.u.)"}, {"sequence": "CTGGACTGTCAAATCAAGGAGGATTGCGTACTAATCATGTCGGAGTCACCTAGTGCAG", "binding signal": "9940 fluorescence intensity (a.u.)"}, {"sequence": "TGGCTGCTGATTGCAACAGTGGTACTGACATTAGCAGCAGCGGAGTCACCTAGTGCAG", "binding signal": "16300 fluorescence intensity (a.u.)"}, {"sequence": "CTAAACACGTCCTATCATGTCACGTAGATAATATGACACGCGGAGTCACCTAGTGCAG", "binding signal": "4110 fluorescence intensity (a.u.)"}, {"sequence": "TTATTAATTATCATATTAGTAGTAGTAGTAGTAGCTAGGCCGGAGTCACCTAGTGCAG", "binding signal": "34100 fluorescence intensity (a.u.)"}, {"sequence": "TCGGTATTGTGATTGAGGGGTAAGAGTAAGTTTCGGCCACCGGAGTCACCTAGTGCAG", "binding signal": "18700 fluorescence intensity (a.u.)"}, {"sequence": "AAAAGAATAATTTATTGTCTTGTTCAGTTAATCCCTCCCTCGGAGTCACCTAGTGCAG", "binding signal": "3330 fluorescence intensity (a.u.)"}, {"sequence": "TAATTAATAATTAATTAATTATGTGTTAATTGCTTGCTCCCGGAGTCACCTAGTGCAG", "binding signal": "65500 fluorescence intensity (a.u.)"}, {"sequence": "ACCAGGAAGTCATAAATTAATGGATCGAATATGACCTGCTCGGAGTCACCTAGTGCAG", "binding signal": "3160 fluorescence intensity (a.u.)"}, {"sequence": "GTGGTTGTATTAAATATATTGATAGTTAGGTATATGAATACGGAGTCACCTAGTGCAG", "binding signal": "4110 fluorescence intensity (a.u.)"}, {"sequence": "GAATTGATGGAATTTAGGCCGCCAGCAAGCAAAGACCGAGCGGAGTCACCTAGTGCAG", "binding signal": "13300 fluorescence intensity (a.u.)"}, {"sequence": "GGTCCTAATTGACAAATCCACAGAAGTAGTACTCCAGGAGCGGAGTCACCTAGTGCAG", "binding signal": "53000 fluorescence intensity (a.u.)"}, {"sequence": "ATGATTGCTTAAGAATAATTGGTGACTTGCTACGAATGTGCGGAGTCACCTAGTGCAG", "binding signal": "51300 fluorescence intensity (a.u.)"}, {"sequence": "ATTGGTCCATTAGCACGTGATTAATTAAGTATTTGCTATTCGGAGTCACCTAGTGCAG", "binding signal": "11200 fluorescence intensity (a.u.)"}, {"sequence": "ATTTGCTAATGACGGATTAATTAGATTTAATAAATTCATCCGGAGTCACCTAGTGCAG", "binding signal": "39700 fluorescence intensity (a.u.)"}, {"sequence": "GTTGATTTCACGACCTGCTCGCTGAGGAATGGAGGTCCAGCGGAGTCACCTAGTGCAG", "binding signal": "3180 fluorescence intensity (a.u.)"}, {"sequence": "CTTCTAATTATTTGATATTAGGTCATTCTCTAATATTCACCGGAGTCACCTAGTGCAG", "binding signal": "21400 fluorescence intensity (a.u.)"}, {"sequence": "AAAGAGAACACATAATTGATTTGGAGCACCCAAATAATTTCGGAGTCACCTAGTGCAG", "binding signal": "15200 fluorescence intensity (a.u.)"}, {"sequence": "TTGTGATTGATTTCACACCCAAACAACAAGTAGTCAGCTACGGAGTCACCTAGTGCAG", "binding signal": "61300 fluorescence intensity (a.u.)"}, {"sequence": "TGGGAGATTGTATTAAACAGAGGAGAACGATGGCGAAAGGCGGAGTCACCTAGTGCAG", "binding signal": "6630 fluorescence intensity (a.u.)"}, {"sequence": "ATTGATGATTGAAATTTGCTGTGCAAATCGAGAACTGAAGCGGAGTCACCTAGTGCAG", "binding signal": "53500 fluorescence intensity (a.u.)"}, {"sequence": "TTAATTAACGCGATTAATTAGCCGCAAATCTCAATCCAGGCGGAGTCACCTAGTGCAG", "binding signal": "53200 fluorescence intensity (a.u.)"}, {"sequence": "CCTAATTAGTCCATGATTAGTCATAAGTACTACAATAACCCGGAGTCACCTAGTGCAG", "binding signal": "33900 fluorescence intensity (a.u.)"}, {"sequence": "ATTTACCGCAACTGTAATTGAGATGGTTTTGAGATTTCATCGGAGTCACCTAGTGCAG", "binding signal": "6850 fluorescence intensity (a.u.)"}, {"sequence": "GATTCAATGATGGATTTAATAAAACTAATTTGGTATTGCTCGGAGTCACCTAGTGCAG", "binding signal": "18700 fluorescence intensity (a.u.)"}, {"sequence": "AGTAGATTTTGACATGCTGTGTGTTAACAATGGGAGTAGACGGAGTCACCTAGTGCAG", "binding signal": "3550 fluorescence intensity (a.u.)"}, {"sequence": "GGTGATTAGACCGGTGATCTATACCGGTCAGACCGATAGCCGGAGTCACCTAGTGCAG", "binding signal": "47800 fluorescence intensity (a.u.)"}]}]}
